Shiga toxin inh – Shiga toxin inhibition; Vero cells, Shiga toxin protein synthesis inhibition reporter; inhibition, % at 38.7 µM; 290,000 tested, 9.2% active; AID 2315; in the data active means inhibition mostly above about 28%, no sharp cut-off; inactive means mostly below about 43%; further: 0% is about no effect
LASV entry inh – inhibitors of Lassa virus binding or cell entry. Lassa virus pseudotype entry inhibition, cell reporter. Potency, µM (highest dose often 37.9 µM), for the others: top-dose activity change, negative = inhibition, most hits filed as inhibitors. 300,000 tested, 1.2% active. AID 540256; calls by dose curve; tested in HEK293 cells; further: potency means the concentration at half of the fitted maximal effect; on the % scale 0 is the no-effect control and ±100 the full control effect; nearly all actives have a fitted effect of over 50% in size
CHX counter – counter-screen hit for Shiga toxin inhibitors, cycloheximide; cell reporter, cycloheximide protein synthesis inhibition counterscreen; max response, %; 300,000 tested, 12% active; AID 2314; in the data active means max response mostly above about 13%, no sharp cut-off; inactive means mostly below about 14%; further: read at 38.3 µM for the half of the compounds with a filed dose; 0% is about no effect
MARV entry inh – inhibitors of Marburg virus binding or cell entry; Marburg virus pseudotyped entry inhibition, cell reporter; Potency, µM (doses to about 37.8 µM), inactives show top-dose activity change, negative = inhibition, usual class: inhibitors; 300,000 tested, 1.8% active; AID 540276; calls by dose curve; tested in HEK293 cells; further: potency means the concentration at half of the fitted maximal effect; on the % scale 0 is the no-effect control and ±100 the full control effect
An asterisk follows results filed as active; i = inactive; ? = inconclusive; nt = no result given; ! = a repeat was not active; [ ] = dose if it differs, or a comment. A selection: hits, their analogues and other compounds. The true share with any hit is near 12%.

SMILES	Shiga toxin inh	LASV entry inh	CHX counter	MARV entry inh
CCN(CC)S(=O)(=O)c1ccc(OC)c(NC(=O)c2ccc3c(c2)OCO3)c1	20	-20%	5	-19%[46.1 µM]
COC(=O)CC1=NN(c2nc3ccccc3s2)C(=O)/C1=C/N(C)C	-3	16%[46.1 µM]	6	23%[46.1 µM]
Cc1ccc(S(=O)(=O)NCc2c(Cl)cccc2Oc2ccccc2)cc1	16	5%	-4	?
COc1ccccc1NS(=O)(=O)c1cc(NC(=O)Nc2ccccc2)ccc1N1CCCCC1	17	?	6	?
COC(=O)c1ccc(CNCC(=O)Nc2ccc(C(=O)OC)cc2)cc1	-11	11%	4	-1%
C1COC(NC(C2CC2)C2CC2)=N1	-10	-3%	-2	11µM*!
CCOc1ccc(-n2nc3ccc(NC(=O)COc4ccccc4C)cc3n2)cc1	nt	-18%[46.1 µM]	nt	nt
Cc1ccc2nc(-c3ccc(SCC(=O)Nc4ccc5c(c4)OCCO5)nc3)[nH]c2c1	81*	?	107*	-14%
Cc1ccc(O)c(Nc2ncnc3ccccc23)c1	15	1%[46.1 µM]	3	-2%[46.1 µM]
COc1ccc(Nc2nc3ccc(C)cc3nc2-n2nc(C)cc2C)cc1Cl	nt	14%[46.1 µM]	nt	-1%[46.1 µM]
O=c1[nH]c2ccc(Cl)cc2c(O)c1-c1ccccc1	78*	4%	27*	-2%
Cc1ccccc1OCC(=O)OCC(=O)c1ccc(OC(=O)c2ccccc2)cc1	18	-31%[14.3 µM]	-3	10%
Cc1ccc(C)c(OCC(=O)Nc2cccc(C(=O)O)c2)c1C	46	-9%	41*	5%
COc1ccc(OCC(=O)Nc2nc3ccccc3[nH]2)cc1	38*	11%	22*	6%
Cc1ccc(C(=O)Nc2nc(COc3ccccc3)cs2)s1	82*	-45%	31*	-20%
COc1cc(NC(=O)c2ccc3snnc3c2)cc(OC)c1	23	28%[46.1 µM]	29*	-1%[46.1 µM]
CCc1ccc(CCC(=O)Nc2ccccc2C(=O)O)o1	75*	?	40*	?
COc1ccc(C2C(C#N)=C(N)N3C(=C2C#N)Sc2ccccc23)cc1 (centres undefined)	43	nt	20*	nt
Cc1ccc(CNC(=O)C(Cc2ccccc2)NS(=O)(=O)c2cccs2)cc1 (centres undefined)	-7	?	1	?
O=C1C[C@H](c2ccccc2)[C@@H](c2ccc(Br)cc2)O1	nt	nt	nt	-17%[14.2 µM]
CCCN1CCC(=O)N(CCSc2ccccc2)CC1	44*	nt	40*	nt
CN1C(=O)C(CC(=O)Nc2ccccc2F)N(NC(=O)c2ccc(Br)cc2)C1=S (centres undefined)	-13	-15%[46.1 µM]	-5	13µM*
N#CCSc1ccc2nc(-c3ccccc3)cn2n1	105*	nt	28	nt
CC(C)CCN1CC(=O)N2[C@@H](Cc3c([nH]c4ccccc34)C2(C)C)C1=O	-7	nt	-2	nt
O=C(Nc1ccc(N2CCOCC2)cc1)c1ccc(S(=O)(=O)N2CCCCC2)cc1	-21	9%	-2	-1%
SMILES	Shiga toxin inh	LASV entry inh	CHX counter	MARV entry inh
Cc1ccc(NC(=O)CCc2c(C)nn(-c3ccc(N4CCOCC4)nn3)c2C)cc1	7	nt	23*	nt
Cc1ccc(NC(=O)Nc2cccc(Cl)c2)c(C(=O)O)c1	56	nt	24*	nt
CCC(CC)NC(=O)CO/N=C/c1ccccc1OC(F)F	11	?	-3	31%
CC(C)C(=O)Nc1ccc(NC(=O)c2ccc3c(c2)OCO3)cc1	-2	nt	-3	nt
Cc1ccc(NC(=O)c2csc(-c3ccccc3)c2C)cc1	199*	6.5µM*	54*	13µM*
CCN1C(=O)/C(=C\c2ccco2)C(C(=O)OC)=C1C	-14	-2%	-4	-22%
COc1ccc(N(Cc2ccccc2)S(=O)(=O)c2cccc(C(=O)Nc3ccccn3)c2)cc1	nt	13µM*	nt	?
COc1ccccc1C(=O)Nc1ccc(N2CCCCC2)cc1	65*	?	45*	7.9µM*
Cc1ccc(NC(=S)NC(=O)c2ccc(Br)o2)c(C)c1	61*	28%[46.1 µM]	29*	2%[46.1 µM]
CSc1ccccc1C(=O)C1CCCN(C(=O)CCc2cccnc2)C1 (centres undefined)	50	11%[46.1 µM]	24*	?
CCOC(=O)c1ccc(N2C(=O)c3n[nH]c(-c4ccco4)c3C2c2ccc(O)c(OC)c2)cc1 (centres undefined)	nt	-24%[46.1 µM]	nt	?
NC(=O)NN=C1CC2CC1C1C=CCC21 (centres undefined)	nt	5%	nt	?
O=C(NCCCNC(=O)c1cc(Cl)ccc1Cl)c1ccco1	-10	?	-4	-16%[46.1 µM]
C/C(=N\NC(=O)c1cc(C)oc1C)c1ccc(N2CCOCC2)cc1	54*	nt	37*	1%[46.1 µM]
O=S(=O)(NC(=S)c1ccccc1)c1ccccc1	nt	11%[46.1 µM]	nt	1%[46.1 µM]
CCN(CC)S(=O)(=O)c1ccc(Cl)c(C(=O)Oc2cccnc2)c1	57	-12%	-3	0%
O=C(CSc1ccccn1)Nc1ccc2c(c1)CCC2	nt	11%	nt	?
Cc1cc(Cl)ccc1OCC(=O)NNC(=O)c1ccco1	35*	13%[46.1 µM]	35*	?
COc1ccc2cc(CCC(C)=O)ccc2c1	92*	nt	56*	nt
Cc1ccc(NS(=O)(=O)c2ccc(-c3csc(C)n3)s2)c(C)c1	17	-20%	8	-1%
CSc1ncc(-c2ccc(Cl)cc2)[nH]1	76*	2%	45*	-1%[46.1 µM]
O=C(Nc1nc2c(ccc3ccccc32)s1)c1cc([N+](=O)[O-])ccc1N1CCOCC1	73*	nt	45*	nt
COc1cc(NS(=O)(=O)c2cc(Br)cc3c2N(C(=O)C2CC2)CC3)cc(OC)c1	nt	3.5µM*	nt	nt
CC1CCN(C(=O)CSc2ccc(-c3cccnc3)nn2)CC1	-1	-14%	2	19%
COc1cc2c(cc1OC)C1O[C@](CCCCN3C(=O)c4ccccc4C3=O)(C2)OC2=C1C(=O)OC1(CCCCC1)C2	i	nt	-2	nt
SMILES	Shiga toxin inh	LASV entry inh	CHX counter	MARV entry inh
Cc1ccccc1-c1nc2sc(C)c(C)c2c(=O)o1	nt	nt	17*	nt
CCN(CC)C(=O)Oc1ccc2ccccc2c1Br	76*	?	25*	?
COC(=O)c1cc(-c2cccc(OC)c2)n[nH]1	49*	-20%	24*	?
COc1cc(-c2cc3n(C)c(C)c(CCC(=O)NC4CCCCC4)c(=O)n3n2)cc(OC)c1OC	nt	16%[46.1 µM]	nt	nt
CCOc1ccccc1CNC(=O)c1cnc2sc(N3CCCC3)nn2c1=O	nt	7%[46.1 µM]	nt	nt
O=C1C(Nc2ccccc2)=CC(=O)c2ncccc21	-12	nt	-7	nt
Cc1cc[n+](-c2[nH]c(=O)sc2/C=N/N=C(\[O-])c2ccccc2)cc1	68*	20%[46.1 µM]	49*	0%[46.1 µM]
Cc1ccc(C=Nc2ccccc2C(N)=O)o1	61*	-1%	61*	0%
Cc1ccc(CNC(=O)C2CCCN(S(=O)(=O)c3cccc4nonc34)C2)cc1 (centres undefined)	-11	-5%[46.1 µM]	-2	9%[46.1 µM]
CCOC(=O)c1ccc(NC(=O)N2CCc3ccccc32)cc1	58*	-21%	29*	?
C/C(=N\NC(=S)NCc1ccccc1)c1ccc(C#N)cc1	-5	nt	-2	nt
CCCCNC(=S)NNC(=O)c1ccoc1C	50	25%[14.3 µM]	19*	3%
CC[C@H]1OC(c2ccccc2)[C@H](C)[C@H]2O[C@@H]2[C@@H]1C(=O)OC (some centres undefined)	nt	nt	nt	-5%[14.2 µM]
N#Cc1cc(-c2ccccc2)[nH]c1-c1nccc2ccccc12	9	nt	6	nt

Bioassay records as filed in PubChem BioAssay.
